Results filed as inconclusive are left out. The source made the active and inactive calls. Calls come from the whole dose curve; as a rule, active = well fitted curve in the direction sought with a large enough effect; inconclusive = small, poorly fitted or top-dose-only effect, or another doubt; inactive = no such curve, though single readings can be large; an effect the other way counts as inactive or inconclusive.
How the values were obtained:
[1] = NS1 protein of Zika virus - qHTS assay to identify small molecule inhibitors in human HEK 293 cells (AID 1347053); note: series mostly up to about 46 µM; nearly all actives have a fitted effect of over 55% in size
Summary of the method: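 Compound-treated (1 h pre-infection) HEK 293 cells infected with ZIKV MR766, MOI = 0.5; after 24 h at 37 C, NS1 read by TR-FRET; data normalized to uninfected and infected controls.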

[2] = qHTS of pediatric cancer cell lines to identify multiple opportunities for drug repurposing: Primary screen for TC32 cells (AID 1347089); note: nearly all actives have a fitted effect of over 60% in size
Summary of the method: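 Luminescent CellTiter-Glo read-out of metabolically active TC32 cells after 48 h compound exposure. Primary: MIPE 11-point, 0.78 nM–46 µM; NPC 8-point, 0.59 nM–46 µM. Confirmatory: 11-point dilutions.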

[3] = qHTS of pediatric cancer cell lines to identify multiple opportunities for drug repurposing: Primary screen for DAOY cells (AID 1347090); note: series mostly up to about 46 µM; nearly all actives have a fitted effect of over 55% in size
Summary of the method: (§1)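 Cell viability, CellTiter-Glo luminescence; 500-1,000 cells/well, 8- or 11-point titration, 48 h compound exposure at 37 degrees C, 5% CO2. Controls: DMSO neutral, bortezomib 2.3 µM final as positive.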

[4] = qHTS of pediatric cancer cell lines to identify multiple opportunities for drug repurposing: Primary screen for SJ-GBM2 cells (AID 1347091)
Summary of the method: as §1

[5] = qHTS of pediatric cancer cell lines to identify multiple opportunities for drug repurposing: Primary screen for A673 cells (AID 1347092); note: nearly all actives have a fitted effect of over 45% in size
Summary of the method: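 A673 cells (500-1,000 cells/well in growth media) were pre-incubated 5 h at 37 degrees C, then exposed to compounds for 48 h. Viability was read as CellTiter-Glo luminescence; concentration-response curves came directly from the primary screen.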

Measured: Potency

C[C@H]1COc2c(N3CCN(C)CC3)c(F)cc3c(=O)c(C(=O)O)cn1c23
inactive: [1] | [2] | [3] | [4] | [5]

C[C@H](NC(=O)[C@@H](O)c1cc(F)cc(F)c1)C(=O)N[C@@H]1C(=O)N(C)c2ccccc2-c2ccccc21
inactive: [1] | [2] | [3] | [4]

CC(=O)OC[C@@H]1O[C@@H](n2ccc(=O)[nH]c2=O)[C@H](OC(C)=O)[C@H]1OC(C)=O
inactive: [1] | [2] | [3] | [4]

CC(C)(O)CC[C@@H](O)[C@](C)(O)[C@H]1CC[C@@]2(O)C3=CC(=O)[C@@H]4C[C@@H](O)[C@@H](O)C[C@]4(C)[C@@H]3CC[C@]12C
inactive: [1] | [2] | [3] | [4]

NC(=O)c1ncn([C@@H]2O[C@H](CO)[C@@H](O)[C@@H]2O)c1N
inactive: [1] | [2] | [3] | [4] | [5]

CC[C@H]1OC(=O)[C@H](C)[C@@H](O[C@H]2C[C@@](C)(OC)[C@@H](O)[C@H](C)O2)[C@H](C)[C@@H](O[C@@H]2O[C@H](C)C[C@H](N(C)C)[C@@H]2O)[C@](C)(OC)C[C@@H](C)C(=O)[C@H](C)[C@@H](O)[C@]1(C)O
inactive: [1] | [2] | [3] | [4]

CCCCCCCN(CC)CCCC(O)c1ccc(NS(C)(=O)=O)cc1 (centres undefined)
inactive: [1] | [2] | [3]

CCOC(=O)C=C[C@H](C[C@@H]1CCNC1=O)NC(=O)[C@@H](CC(=O)[C@@H](NC(=O)c1cc(C)on1)C(C)C)Cc1ccc(F)cc1
inactive: [1] | [2] | [3] | [4] | [5]
